These results are taken from PubChem BioAssay.

Assay [1] in a line: liver-stage malaria parasite growth inhibition, primary screen, cell-based, HepG2, luciferase luminescence, HepG2 viability (AID 624349).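 Note: 100% = mean of DMSO negative control wells on the same plate.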 Conditions: P. berghei liver stage in HepG2, luciferase luminescence, concentration not given here; parasite load remaining: stronger effect = lower value; viability: measured here: HepG2 viability without parasites.
The nature of assay [2]: differential killing of epithelial or mesenchymal cells, primary screen, imaging, PC-3E GFP, TEM4-18 mCherry, co-culture (AID 1345086;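 active = compounds killing one labelled cell type while sparing the other, by normalised counts and ratio limits, not self-fluorescent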;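 for all read-outs here: cells exposed to compound for 72 h before imaging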;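 for red/green cell ratio (normalised): normalised mesenchymal count divided by normalised epithelial count so high means epithelial killing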). The conditions noted are these: imaging cell counts, at 1 µM; for red/green cell ratio (normalised): actives lie on both sides, counts scaled to control wells, 1 = unselective.
The nature of assay [3]: sensitizers of A549 cells to miR-34 induction, primary screen, imaging, A549 dox-inducible miR-34, nuclei and caspase counts (AID 1347080;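 active = compounds whose cell count with miR-34 switched on is under 0.7 times the count with it off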). Conditions: A549 miR-34 inducible, Hoechst nuclei count, 48 h.
Setting [4] is: measured here: epithelial PC-3E GFP cell survival.
[5] abbreviates: measured here: mesenchymal TEM4-18 mCherry cell survival.
Setting [6] is: stronger effect = lower value, cell number ratio, induced over uninduced.
Setting [7] is: measured here: relative caspase fold change +Dox/-Dox.
Setting [8] is: measured here: total cells with miR-34 induction, stronger effect = lower value.
The mark [9] stands for this setting: measured here: total cells without miR-34 induction.

Several values for one entry are separate records, joined by “and”; a condition that tells them apart may be missing. Equal entries are not always repeated. Activity calls are given as the source filed them. Cut-off read from the data, not from the text of the source, unless noted: active = parasite load remaining mostly below about 12% (no sharp cut-off); inactive = mostly above about 10%. Numbered stars: 1 amine (or outer) side, 2 acyl side, 3 side chain; on linkers, the order of the positions; unused ones are H or OH. Bridge positions count the residues as written; N and C are the ends. Square brackets hold non-standard residues; d marks the D form. Peptide text beside a SMILES is read from it. * marks the point of attachment. ξ: configuration not given here. ΔAla(E,3-NHCONH2) = NC(=O)N/C=C(/N)C(=O)O; X1 = NC1=NCCC(C(N[*:1])C(=O)[*:2])N1; ξβ3hOrn = NCCCC(N)CC(=O)*; Dap = NC[CH](N)C(=O)O

`NCCCC(N)CC(=O)NCC1NC(=O)C(CO)NC(=O)C(N)CNC(=O)C(C2CCN=C(N)N2)NC(=O)/C(=C\NC(N)=O)NC1=O` (stereo not drawn) (H-[Dap]S[Dap](ξβ3hOrn)[ΔAla(E,3-NHCONH2)][X1]; lactam 1-C; configuration not given here): in assay [1], the parasite load remaining is 84% (inactive) and 54.2% (inactive). Besides, in assay [1], the viability is 74.9% and 94.9%. The red/green cell ratio (normalised) in assay [2] was 0.98 (inactive). Moreover, the normalised cell number was 1.11 in assay [2] (setting [4]) and 1.09 in assay [2] (setting [5]). The fold change in assay [3] (setting [6]) was 0.856 (inactive); in assay [3] (setting [7]), 1.07. For the same compound, the cell count was 11300 in assay [3] (setting [8]) and 13200 in assay [3] (setting [9]).

`C#C[C@]1(OC(C)=O)CCC2C3CCC4=C/C(=N/O)CCC4C3CC[C@@]21CC` (some centres not stated): in assay [1], the parasite load remaining was 66.7% (inactive). The viability in assay [1] was determined as 100%. Besides, the red/green cell ratio (normalised) in assay [2] was 0.75 (inactive). For the same compound, the normalised cell number in assay [2] (setting [4]) was 1.02; in assay [2] (setting [5]), 0.76. Further, the results for the fold change in assay [3] (setting [6]) and in assay [3] (setting [7]) were 0.914 (inactive) and 2.93, respectively. For the same compound, the cell count is 11600 in assay [3] (setting [8]) and 12700 in assay [3] (setting [9]).

`CC(=O)O[C@]1(C(C)=O)CCC2C3C=C(C)C4=CC(=O)CCC4(C)C3CCC21C` (some centres not stated): the parasite load remaining in assay [1] was 94.3% (inactive) and 19.1% (inactive). Also, the viability in assay [1] was 74.8% and 83.8%. Besides, in assay [2], the red/green cell ratio (normalised) is 0.94 (inactive). For the same compound, the normalised cell number was 1.18 in assay [2] (setting [4]) and 1.11 in assay [2] (setting [5]). Also, the fold change in assay [3] (setting [6]) was 0.897 (inactive); in assay [3] (setting [7]), 2.81. The cell count is 9250 in assay [3] (setting [8]) and 10300 in assay [3] (setting [9]).

For `CC(CCC(=O)O)[C@H]1CCC2C3C(=O)C[C@@H]4CC(=O)CC[C@]4(C)C3CC(=O)[C@@]21C` (some centres not stated), the parasite load remaining in assay [1] is 50.2% (inactive). Further, the viability in assay [1] turned out to be 81.3%. Besides, the red/green cell ratio (normalised) in assay [2] is 1.13 (inactive). For the same compound, the figures for the normalised cell number in assay [2] (setting [4]) and in assay [2] (setting [5]) were 0.93 and 1.05, respectively. Also, the fold change in assay [3] (setting [6]) is 0.923 (inactive); in assay [3] (setting [7]), 1.77. Also, the figures for the cell count in assay [3] (setting [8]) and in assay [3] (setting [9]) were 11900 and 12900, respectively.

For the compound `C[C@H]1O[C@@H](O[C@H]2[C@@H](O)C[C@H](O[C@H]3[C@@H](O)C[C@H](O[C@H]4CC[C@]5(C)C6CC[C@]7(C)[C@@H](C8=CC(=O)OC8)CC[C@]7(O)C6CC[C@@H]5C4)O[C@@H]3C)O[C@@H]2C)C[C@H](O)[C@@H]1O` (some centres not stated), in assay [1], the parasite load remaining is 0.925% (inactive) and 0.995% (inactive). Moreover, the viability in assay [1] is 37.2% and 52.3%. Further, in assay [2], the red/green cell ratio (normalised) was 0.46 (inactive). Besides, the normalised cell number in assay [2] (setting [4]) turned out to be 0.15; in assay [2] (setting [5]) it was 0.07. The figures for the fold change in assay [3] (setting [6]) and in assay [3] (setting [7]) were 0.424 (active) and 1.53, respectively. Also, the values for the cell count in assay [3] (setting [8]) and in assay [3] (setting [9]) were 190 and 450, respectively.

Take `OC[C@@H](O)C(O[C@@H]1O[C@H](CO)[C@H](O)[C@H](O)[C@H]1O)[C@H](O)[C@@H](O)CO` (some centres not stated): in assay [1], the parasite load remaining was 63.4% (inactive). Moreover, the viability in assay [1] worked out at 99.9%. Further, in assay [2], the red/green cell ratio (normalised) is 1.21 (inactive). For the same compound, the normalised cell number was found to be 0.87 in assay [2] (setting [4]) and 1.06 in assay [2] (setting [5]). The fold change was 0.87 (inactive) in assay [3] (setting [6]) and 4.32 in assay [3] (setting [7]). In addition, the cell count in assay [3] (setting [8]) was 11300; in assay [3] (setting [9]), 13000.

With `CC(C)C1CCC(C(=O)N[C@@H](Cc2ccccc2)C(=O)O)CC1` (some centres not stated), the parasite load remaining in assay [1] was 74.2% (inactive) and 53.3% (inactive). Moreover, in assay [1], the viability was 105% and 113%. Further, the red/green cell ratio (normalised) in assay [2] is 0.92 (inactive). In addition, the normalised cell number in assay [2] (setting [4]) was determined as 1.14; in assay [2] (setting [5]), 1.05. Besides, the fold change was 0.867 (inactive) in assay [3] (setting [6]) and 4.55 in assay [3] (setting [7]). The cell count was determined as 11100 in assay [3] (setting [8]) and 12800 in assay [3] (setting [9]).

Take `CCCCC/C=C/CCC(=O)N[C@H]1[C@H](Oc2c3cc4cc2Oc2ccc(cc2Cl)[C@@H](O[C@@H]2O[C@H](CO)[C@@H](O)[C@H](O)[C@H]2NC(C)=O)[C@@H]2NC(=O)[C@H](NC(=O)[C@@H]4NC(=O)[C@H]4NC(=O)C(Cc5ccc(c(Cl)c5)O3)NC(=O)[C@H](N)c3ccc(O)c(c3)Oc3cc(O)cc4c3)c3ccc(O)c(c3)-c3c(OC4O[C@H](CO)[C@@H](O)[C@H](O)[C@@H]4O)cc(O)cc3[C@@H](C(=O)O)NC2=O)O[C@H](CO)[C@@H](O)[C@@H]1O` (some centres not stated): in assay [1], the parasite load remaining was 146% (inactive). Further, in assay [1], the viability stood at 99.2%. Moreover, in assay [2], the red/green cell ratio (normalised) was 1.02 (inactive). For the same compound, the normalised cell number was found to be 0.94 in assay [2] (setting [4]) and 0.96 in assay [2] (setting [5]). Besides, the figures for the fold change in assay [3] (setting [6]) and in assay [3] (setting [7]) were 0.918 (inactive) and 5.67, respectively. Besides, the cell count was 12100 in assay [3] (setting [8]) and 13200 in assay [3] (setting [9]).

A word on the viability: it is a read-out of living cells in per cent, often relative to untreated cells.
